A number with no mark means an inactive call. No rule for the calls is given here.
Target: Pantothenate synthetase (Mycobacterium tuberculosis (strain ATCC 25618 / H37Rv)) (UniProt P9WIL5)
Assay: Coupled enzyme confirmation of inhibitors against recombinant Mtb PanC (AID 375);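 also: 0% = full reaction with vehicle and 100% = no enzyme background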
Conditions: coupled enzyme assay; at 10 µM, hits give high values

Pantothenate synthetase (Mycobacterium tuberculosis (strain ATCC 25618 / H37Rv)), sequence (P9WIL5 whole entry, looked up): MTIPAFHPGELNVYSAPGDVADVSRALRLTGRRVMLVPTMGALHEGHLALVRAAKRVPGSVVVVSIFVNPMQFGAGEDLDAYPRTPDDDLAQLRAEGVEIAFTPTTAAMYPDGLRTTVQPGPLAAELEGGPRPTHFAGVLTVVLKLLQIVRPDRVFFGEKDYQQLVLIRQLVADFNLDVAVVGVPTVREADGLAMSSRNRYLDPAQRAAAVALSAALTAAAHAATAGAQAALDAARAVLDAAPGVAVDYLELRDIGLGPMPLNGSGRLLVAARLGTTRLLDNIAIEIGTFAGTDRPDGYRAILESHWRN

Row | Structure (SMILES) | inhibition
1 | CSc1ccccc1C(=O)NC1CC2CCC1C2 (stereo not drawn) | 0%
2 | Cc1ccc(C(=O)CC2(O)C(=O)N(CN3CCOCC3)c3ccccc32)cc1 (stereo not drawn) | 7%
3 | O=C(Nc1nc(-c2ccccc2)cs1)C1CCCO1 (stereo not drawn) | 3%
4 | CCOC(=O)C1CCCN(c2c(N3CCN(c4ccccn4)CC3)c(=O)c2=O)C1 (stereo not drawn) | 2%
5 | CCOC(=O)C1CCN(C(=O)COc2ccc(S(=O)(=O)NC(C)C)cc2Cl)CC1 | 0%
6 | NC(=O)CSc1cn(CCNC(=O)c2cccs2)c2ccccc12 | 0%
7 | CCOC(=O)c1cccc(NC(=O)CNS(=O)(=O)c2cccs2)c1 | 0%
8 | COc1ccccc1NS(=O)(=O)c1ccc(OC)c(OC)c1 | 8%
9 | O=C(c1ccc(-c2cccc(C(F)(F)F)c2)o1)N1CCOCC1 | 0%
10 | CCOc1ccc(NC(=O)COC(=O)Cn2cnnn2)cc1OCC | 0%
11 | COc1ccc(-n2c(COc3ccccc3)nnc2SCc2ccc(C#N)cc2)cc1 | 0%
12 | CCOC(=O)c1c(-c2cccs2)csc1NC(=O)CCCC(=O)O | 0%
13 | CCN(C(=O)Cc1c(C(=O)O)[nH]c2ccccc12)c1cc(OC)ccc1OC | 0%
14 | O=C(CN1C(=O)C2CC=C(Cl)CC2C1=O)Nc1ccc(C(=O)O)cc1 (stereo not drawn) | 0%
15 | Cc1nnc(NC2CCCCC2)[nH]c1=O | 3%
16 | CCOC(=O)Cc1csc(NC(=O)c2cccc(OC)c2)n1 | 0%
17 | Cc1ccc(NC(=O)COc2nc(C)cs2)cc1 | 1%
18 | C=CCOC(=O)COc1ccc2c(C)c(C)c(=O)oc2c1C | 0%

— PubChem BioAssay
